Bioassay records (PubChem)
This is one part of a sample in which hits are shown more often than they occur.
Algae TAG accum: inducers of triacylglycerol accumulation in Chlamydomonas reinhardtii algae. Chlamydomonas reinhardtii TAG, Nile Red fluorescence, 72 h. calls only at 10 µM (by protocol). actives 0.84% (n = 44,000). AID 1159537; call rule not given here;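 also: hits raise Nile Red signal meaning more stored TAG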
Calls only; n = inactive; + = active, no number.

SMILES	Algae TAG accum
O=[N+]([O-])c1ccc(N2CCN(Cc3cccc(F)c3)CC2)cc1	n
COc1ccccc1-n1c(/C=C/c2ccc3c(c2)OCO3)nc2ccccc2c1=O	n
O=[N+]([O-])c1ccc(CN2CCN(c3ccc(F)cc3)CC2)cc1	+
Clc1ccc(N2CCN(Cc3ccc4c(c3)OCO4)CC2)cc1	+
COc1ccc(N2CCN(Cc3ccc(Cl)c(Cl)c3)CC2)cc1	n
CN1CCN(Cc2cccc(Cl)c2)CC1	n
Clc1cccc(N2CCN(Cc3ccccc3Cl)CC2)c1	n
COc1ccc(CC(N)=O)cc1OC	n
Cc1ccc(CN2CCN(c3ccccc3C)CC2)cc1	n
CCN1CCN(Cc2cccc(OC)c2OC)CC1	n
COc1ccccc1N1CCN(Cc2ccc(N(C)C)cc2)CC1	n
O=[N+]([O-])c1ccc(CN2CCN(Cc3ccccc3)CC2)cc1	+
COc1ccccc1N1CCN(Cc2ccc(C(C)C)cc2)CC1	n
CCOc1cc(CN2CCN(c3ccc(F)cc3)CC2)ccc1O	n
Oc1cccc(CN2CCN(c3ccccc3Cl)CC2)c1	n
COc1cccc(-n2c(C)nc3c(Cl)cc(Cl)cc3c2=O)c1	n
COc1ccc(CNCCc2ccc(F)cc2)c(OC)c1OC	n
Cc1ccccc1N1CCN(Cc2ccc(N(C)C)cc2)CC1	n
Cc1ccc(CN2CCN(CCO)CC2)cc1	+
N/C(=N/[N+](=O)[O-])Nc1ccc(NC(=O)c2ccco2)cc1	n
O=[N+]([O-])c1ccc(NCC(O)c2ccccc2)c2ncccc12 (stereo unspecified)	n
O=C(COc1ccccc1)N1CCN(Cc2ccccc2[N+](=O)[O-])CC1	n
CCOc1cccc(CN2CCN(c3ccccc3)CC2)c1O	n
COc1cc(CN2CCN(C)CC2)cc(OC)c1	n
OCCN1CCN(Cc2ccc(F)cc2)CC1	n
SMILES	Algae TAG accum
COc1ccc(CC(C)NCc2ccccc2Cl)cc1 (stereo unspecified)	n
O=[N+]([O-])c1ccccc1CN1CCN(c2ccc(F)cc2)CC1	n
Cc1ccccc1N1CCN(Cc2ccc(O)cc2)CC1	+
CCOc1ccccc1CN1CCN(c2ccccc2C)CC1	n
O=[N+]([O-])c1ccc(N2CCN(Cc3cccc(Cl)c3)CC2)cc1	n
COc1ccccc1N1CCN(Cc2ccccc2)CC1	n
CN1CCN(Cc2ccc([N+](=O)[O-])cc2)CC1	n
Oc1ccc(CN2CCN(c3ccccc3)CC2)cc1	+
CCOc1cc(CN2CCN(c3ccccc3C)CC2)ccc1O	n
CCOc1ccc(CN2CCN(c3ccc(F)cc3)CC2)cc1	+
CCCCOc1ccc(CN2CCN(CC)CC2)cc1	n
Cc1ccc(S(=O)(=O)N2CCN(/C(N)=N\[N+](=O)[O-])CC2)cc1[N+](=O)[O-]	n
CCOc1ccc(CN2CCN(c3ccccc3C)CC2)cc1	+
Oc1ccc(CN2CCN(c3ccccc3Cl)CC2)cc1	+
COc1cc(CN2CCN(c3ccc(F)cc3)CC2)cc(OC)c1	n
CCN1CCN(Cc2ccc([N+](=O)[O-])cc2)CC1	n
O=c1c(CN2C[C@@H]3C[C@@H](C2)c2cccc(=O)n2C3)coc2ccc(Cl)cc12	n
COc1ccc(N2CCN(Cc3ccc(Cl)cc3)CC2)cc1	+
C1CN(C23CC4CC(CC(C4)C2)C3)CCN1	n
CCOc1ccc(CN2CCN(c3ccc(OC)cc3)CC2)cc1	n
Cc1ccc(CN2CCN(C)CC2)cc1	n
CCc1ccc(CN2CCN(CC)CC2)cc1	+
COc1cc(OC)c(OC)cc1CN1CCN(C)CC1	n
CC1CCN(c2cc(N3CCNCC3)c([N+](=O)[O-])cc2F)CC1	n
Oc1ccc(CN2CCN(c3cccc(Cl)c3)CC2)cc1	+
SMILES	Algae TAG accum
Fc1ccc(CN2CCN(c3cccc(Cl)c3)CC2)c(F)c1	n
COc1ccc(CCN(C)Cc2cc(Br)c(O)c(OC)c2)cc1OC	n
COc1ccc(Cl)cc1NC(=O)C(Cl)(Cl)Cl	n
CCOc1ccc(CN2CCN(c3ccccc3OC)CC2)cc1	+
Cc1cc(N2CCN(C)CC2)c(F)cc1[N+](=O)[O-]	n
C/C(=C\c1ccc(Cl)cc1)[N+](=O)[O-]	n
CCN1CCN(Cc2cccc(Br)c2)CC1	n
COc1ccc(CN2CCN(c3ccccc3)CC2)cc1O	n
CC1CN(c2ccc([N+](=O)[O-])c(NCCO)c2)CCN1 (stereo unspecified)	n
Clc1ccccc1N1CCN(Cc2ccccc2)CC1	n
COc1cccc(CN2CCN(c3cccc(Cl)c3)CC2)c1	n
COc1cccc(-n2c(C)nc3ccc(I)cc3c2=O)c1	n
CN1CCN(Cc2cccc([N+](=O)[O-])c2)CC1	n
CCC(C)N1CCN(Cc2ccc([N+](=O)[O-])cc2)CC1 (stereo unspecified)	+
COc1cc(CN2CCN(Cc3ccccc3)CC2)cc(OC)c1	+
COc1ccc(N2CCN(Cc3ccc(F)cc3)CC2)cc1	n
CC(C)NCCc1c[nH]c2ccccc12	n
COc1ccc(CN2CCN(c3cccc(Cl)c3)CC2)cc1O	n
O=C(COc1ccccc1)N1CCN(Cc2ccc([N+](=O)[O-])cc2)CC1	n
Nc1ccc(Cl)cc1C(=O)c1ccccc1	n
Clc1cccc(CN2CCN(Cc3ccc4c(c3)OCO4)CC2)c1	n
Fc1ccc(CN2CCN(c3cccc(Cl)c3)CC2)cc1	+
COc1cccc(CN2CCN(Cc3ccccc3)CC2)c1	n
Nc1ccc(Br)cc1C(=O)c1ccccc1F	n
COc1ccc(CN2C[C@@H]3C[C@@H](C2)c2cccc(=O)n2C3)cc1Br	n
SMILES	Algae TAG accum
Cc1[nH]c2ccc(Br)cc2c1CCN	n
O=[N+]([O-])/C=C/c1cccc(OCc2ccccc2Cl)c1	n
CC(C)N1CCN(Cc2ccccc2Cl)CC1	n
CCOc1ccccc1CN1CCN(c2ccccc2OC)CC1	n
O=C(Cc1ccccc1)N1CCN(Cc2cccc([N+](=O)[O-])c2)CC1	n
Clc1ccc(CN2CCN(c3ccccc3)CC2)cc1Cl	n
Cc1cnc(NC(=O)c2c(O)c3ccccc3n(CCC(C)C)c2=O)s1	n
Cc1ccc(CN2CCN(CCO)CC2)c(C)c1	n
CN1CCC(N2CCOCC2)CC1	n
Cc1cccc(NC(=O)C(Cl)(Cl)Cl)c1C	n
N#CCCn1cc(C=O)c(-c2ccc(Br)cc2)n1	n
Clc1ccc(CN2CCN(Cc3ccc4c(c3)OCO4)CC2)cc1	n
Nc1ccc(F)cc1C(=O)c1ccccc1	+
COc1ccccc1N1CCN(Cc2ccc(C)cc2)CC1	+
COc1cccc(CNCCc2ccccc2F)c1	n
